# Experimental data reported in PubChem BioAssay (NCATS).
# Calls of active or inactive are those of the source. Calls come from the whole dose curve.
# Assay: qHTS drug screen for cell cycle checkpoint inhibitors in PARPi-resistant BRCA-mutant ovarian cancer cell lines. (AID 1963452)
# Conditions: PEO1/OlaR viability, CellTiter-Glo luminescence, 96 h, stronger effect = lower value
# Procedure, shortened: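 PEO1, PEO4 and PEO1/OlaR ovarian cancer cells, 600 per well, exposed 96 h at 37C to a dilution series. Viability read by CellTiter-Glo luminescence, normalized to DMSO and empty wells; activity summarized as Z-AUC.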
# [1] = measured here: PEO1 parental Z-AUC
Structure (SMILES),Z-AUC,Z-AUC [1],Z-AUC (measured here: PEO4 Z-AUC)
CNC(=O)c1cc(COc2nnc(Nc3ccc(Cl)cc3)c3ccoc23)ccn1,0.731 (inactive),0.432,0.337
CN1CCN(c2cccc(Nc3nc4c(-c5ccc(S(C)(=O)=O)cc5)cccn4n3)c2)CC1,0.515 (inactive),0.358,0.131
CN(C)c1ccccc1CN1CCCN(Cc2ccccc2N(C)C)C1c1ccncc1,-0.339 (inactive),0.0487,-0.169
CSc1cccc(Nc2ncc3cc(-c4c(Cl)cccc4Cl)c(=O)n(C)c3n2)c1,0.438 (inactive),0.39,0.318
CC1CCN(c2cc(N3CCN(C)CC3)ccc2NC(=O)c2cc(C#N)c[nH]2)CC1,-1.13 (inactive),-0.115,0.801
CC1(COc2ccc3c(c2)ncn3-c2ccc3cccc(N4CCC(N)CC4)c3n2)COC1,0.496 (inactive),-0.0934,-0.193
O=C(O)c1ccc(O)c2ncc(N3CCOCC3)cc12,-0.152 (inactive),-0.649,-0.698
NC1(C(=O)N[C@@H](CCO)c2ccc(Cl)cc2)CCN(c2ncnc3[nH]ccc23)CC1,-0.465 (inactive),0.588,0.532
C[C@@H](N)c1ccc(C(=O)Nc2ccnc3[nH]ccc23)cc1,0.345 (inactive),0.635,0.729
COc1cc2c(cc1Cc1cccc(Cl)c1F)c(=O)c(C(=O)O)cn2[C@H](CO)C(C)C,1.07 (inactive),0.736,0.927
O=C(CC12CC3CC(CC(C3)C1)C2)Nc1cccc2nc(NCCNCCO)ccc12,0.783 (inactive),0.506,0.728
O=C1CN2Cc3c(ccc(Cl)c3Cl)N=C2N1,-0.36 (inactive),0.71,0.69
CCC(c1ccc(O)cc1)C(CC)c1ccc(O)cc1 (stereo not drawn),-0.216 (inactive),-0.74,-0.679
Cc1ccccc1C(=O)c1ccc(Nc2ccc(Br)cc2N)cc1Cl,-0.304 (inactive),0.73,0.429
COC(=O)N1CCN(Cc2cccc(NC(=O)Nc3ccc(C)nc3)c2F)CC1,-0.162 (inactive),-0.204,-0.622
C[C@@H](O[C@H]1OCCN(Cc2n[nH]c(=O)[nH]2)[C@@H]1c1ccc(F)cc1)c1cc(C(F)(F)F)cc(C(F)(F)F)c1,-0.0654 (inactive),-0.373,-0.245
Cc1c(C(=O)Nc2ccc(N3C[C@@H](C)O[C@@H](C)C3)nc2)cccc1-c1ccc(OC(F)(F)F)cc1,0.823 (inactive),1.06,0.91
COc1ccc(-c2cc3nccn3c(Nc3ncccc3C(N)=O)n2)cc1OC,0.398 (inactive),0.401,0.0675
Nc1ncnc2c1ncn2[C@@H]1O[C@H](CO)[C@@H](O)[C@@H]1O,1.52 (inactive),0.934,0.856
CC1=C[C@@H]2[C@@H]([C@@H](O)C[C@@]3(C)[C@H]2C[C@@H](C)[C@]3(O)C(=O)CO)[C@@]2(C)Cc3cnn(-c4ccccc4)c3C=C12,-1.56 (inactive),-0.109,-1.25
CC(C)[C@H](O)C(=O)N[C@@H](C)C(=O)N[C@@H]1C(=O)N(C)CCc2ccccc21,-0.413 (inactive),-0.342,-0.336

Structure (SMILES),Z-AUC,Z-AUC [1],Z-AUC (measured here: PEO4 Z-AUC)
COc1ccc(-c2oc3c(CC=C(C)C)c(O)cc(O)c3c(=O)c2O)cc1,0.707 (inactive),0.584,0.876
CC(C)(C)c1nc(-c2cccc(NS(=O)(=O)c3c(F)cccc3F)c2F)c(-c2ccnc(N)n2)s1,1.26 (inactive),1,1.01
COc1ccc(CCC(=O)Nc2nc3ccc(Cl)cc3s2)cc1OC,-1.42 (inactive),-0.917,-0.954
CC(=O)NCCC(=O)N[C@@H](CCC(N)=O)C(=O)N[C@@H](CO)C(=O)N[C@@H](CCC(N)=O)C(=O)N[C@@H](CCC(N)=O)C(=O)N[C@H](C(=O)N[C@@H](Cc1ccccc1)C(=O)N[C@]1(C)CCCCCCC=CCCC[C@@](C)(C(=O)N[C@@H](CCC(N)=O)C(=O)N[C@@H](CC(N)=O)C(N)=O)NC(=O)[C@H](CC(C)C)NC(=O)[C@H](CC(C)C)NC(=O)[C@@H](CCCNC(=N)N)NC(=O)[C@H](Cc2c[nH]c3ccccc23)NC(=O)[C@H](CC(C)C)NC(=O)[C@H](CC(N)=O)NC1=O)[C@H](C)O,-0.975 (inactive),-0.536,-0.428
CC[C@H](CC#N)OC(=O)N[C@@H](C)c1cccc(NC(=O)Nc2ccc(-c3cnco3)c(OC)c2)c1,0.186 (inactive),-0.393,-0.852
COC(=O)Nc1ccc(-c2nc(N3CCOCC3)c3cnn(C4CCN(C(=O)OC)CC4)c3n2)cc1,0.0604 (inactive),-0.0911,-0.355
COc1ccc2c(c1)c(C1=C(c3c[nH]c4ccccc34)C(=O)NC1=O)cn2CCCN(C)C,-1.63 (inactive),-0.951,-1.4
COc1cc2ncnc(Nc3cc(Br)c(O)c(Br)c3)c2cc1OC,-1.45 (inactive),-0.545,-1.13
O[C@@H](COc1cccc2ncccc12)CN1CCN(C2c3ccccc3[C@@H]3[C@H](c4ccccc42)C3(F)F)CC1 (stereo partly drawn),-1.07 (inactive),-1.13,-0.777
NC(=O)c1noc([C@H](CCCC2CCCCC2)CC(=O)NO)n1,1.33 (inactive),0.607,0.522
Nc1[nH]nc2nnc(-c3c(-c4ccccc4)nn4ccccc34)cc12,-0.433 (inactive),0.0529,-0.206
CN1CCC(COc2cnc(-c3cccc(Cn4nc(-c5cccc(C#N)c5)ccc4=O)c3)nc2)CC1,-0.437 (inactive),-0.363,-0.442
CN1N=C(N)c2cn([C@@H]3O[C@H](COP(=O)(O)O)[C@@H](O)[C@@H]3O)c3ncnc1c23,-0.375 (inactive),-0.488,-0.707
CCCCCCCCCCCCCCCC(=O)O[C@H]1[C@@H](O)[C@@H](O)[C@@H]([C@H](NC(=O)[C@@H]2C[C@@H](CCC)CN2C)[C@H](C)Cl)O[C@@H]1SC,1.31 (inactive),0.604,0.552
CNC(=O)[C@H](Cc1ccccc1)NC(=O)[C@H](CC(C)C)[C@H](CSc1cccs1)C(=O)NO,-0.0435 (inactive),-0.157,0.653
CN1c2ccccc2C(=O)N2CCc3c([nH]c4ccccc34)C21 (stereo not drawn),0.807 (inactive),-0.272,-0.128
O=C(Nc1cccc(C(F)(F)F)c1)Nc1cc(S(=O)(=O)NC2CC2)ccc1-c1ccsc1,-0.117 (inactive),-0.289,-0.479
COc1c(C)cnc(Cn2cnc3c(Cl)nc(N)nc32)c1C,-0.301 (inactive),-0.874,-0.434
CC1CNc2c(cccc2S(=O)(=O)N[C@@H](CCCN=C(N)N)C(=O)N2CC[C@@H](C)C[C@@H]2C(=O)O)C1 (stereo partly drawn),1.14 (inactive),0.686,1.06
Fc1ccc(CNc2ncnc3ccc(F)cc23)cc1,-0.894 (inactive),-1.29,-1.17
O=c1cc(-c2ccc(O)c(O)c2)oc2cc(O)cc(O)c12,0.185 (inactive),0.49,0.398

Structure (SMILES),Z-AUC,Z-AUC [1],Z-AUC (measured here: PEO4 Z-AUC)
Clc1ccc(C2(c3ccc(-c4cn[nH]c4)cc3)CCNCC2)cc1,0.223 (inactive),0.18,0.0319
O=C(Nc1cccc(Cl)c1)Nc1ncc(CCNc2ncnc3ccsc23)s1,-0.664 (inactive),-1.1,-1.17
CC1=C(CC(=O)O)c2cc(F)ccc2C1=Cc1ccc(S(C)=O)cc1 (stereo not drawn),-0.123 (inactive),0.811,0.523
Nc1ncnc2c1c(-c1cccc(OCc3ccccc3)c1)cn2C1CC(CN2CCC2)C1 (stereo not drawn),-0.485 (inactive),-0.126,-0.746
Cc1csc(-c2nnc(Nc3ccc(Oc4ncccc4-c4ccnc(N)n4)cc3)c3ccccc23)c1,-0.397 (inactive),-0.785,-1.53
NS(=O)(=O)c1ccc(Nc2nc(OCC3CCCCC3)c3[nH]cnc3n2)cc1,-1.43 (inactive),-0.91,-1.12
CC(C)(OCc1nn(Cc2ccccc2)c2ccccc12)C(=O)O,1.03 (inactive),1.11,1.54
c1ccc(-c2oc3ncnc(NC[C@@H]4CCCO4)c3c2-c2ccccc2)cc1,-1.81 (inactive),-0.438,-1.2
Cc1cnc(Nc2cccc(CN3CCOCC3)c2)nc1Nc1cccc(S(=O)(=O)NC(C)(C)C)c1,-1.13 (inactive),-0.892,-1.26
CC(=O)Nc1cccc(-n2c(=O)n(C3CC3)c(=O)c3c(Nc4ccc(I)cc4F)n(C)c(=O)c(C)c32)c1,-0.972 (inactive),-1.33,-1.07
CN(C)CCCNC(=O)c1ccc(-c2cc(O)c3ncccc3c2)cc1,-0.763 (inactive),-0.299,-0.292
Cc1ccc(C2=Nc3ccc(Cl)cc3OC2)cc1,1.28 (inactive),0.878,0.727
CCOC(=O)c1c(CSc2ccccc2)n(C)c2cc(Br)c(O)c(CN(C)C)c12,0.838 (inactive),0.193,0.129
C[C@]12CC[C@@H]3c4ccc(O)cc4CC[C@H]3[C@H]1[C@@H](O)[C@@H](O)[C@H]2O,1 (inactive),0.841,0.542
COc1ccc(Cn2ccc3ccc(C(=O)NO)cc32)cc1,1.36 (inactive),1.01,1
CC(C)C[C@H](NC(=O)c1cc2ccccc2s1)C(=O)N1CCN(C(=O)[C@H](CO)NS(=O)(=O)c2ccc(Cl)cc2Cl)CC1,-0.613 (inactive),-0.17,-1.13
Cc1ccccc1-n1c(Cn2nc(-c3cccc(O)c3)c3c(N)ncnc32)nc2cccc(C)c2c1=O,-1.13 (inactive),-0.546,-0.912
OC(c1cc(C(F)(F)F)nc2c(C(F)(F)F)cccc12)C1CCCCN1 (stereo not drawn),0.945 (inactive),0.285,0.429
C=CC(=O)Nc1cccc(Sc2nc(Nc3ccc(N4CCN(C)CC4)cc3)ncc2Cl)c1,-0.713 (inactive),0.0484,0.0662
